Results on 13 compounds are retold here after PubChem BioAssay (NCI).

Holding throughout (test): NCI-60 one-dose screen, 48 h (100 = growth as untreated, 0 = no growth, -100 = all killed)
Common to all, as to settings: 10 µM

Assay [1] deals with RPMI-8226 leukemia.
For assay [2], the system named is OVCAR-8 ovarian.
Assay [3] has as its system OVCAR-5 ovarian.
The test system of assay [4] is OVCAR-4 ovarian.
For assay [5], the system named is SK-OV-3 ovarian.
The test system of assay [6] is IGROV1 ovarian.
Assay [7] has as its system OVCAR-3 ovarian.
For assay [8], the system named is HS 578T breast.
Assay [9] concerns NCI/ADR-RES ovarian.
For assay [10], the system named is T-47D breast.

About 83,000 compounds went through this panel and 20% of them were active in at least one assay; those are over-represented in the sample as a whole.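 Cells were grown in 96-well plates and exposed to the test compound at a single concentration for 48 hours; results are reported as percent growth, with values below 10 considered active.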 A number with no mark means an inactive call. Active and inactive are the calls of the source.

Turning to `O=C(Nc1cccc(-n2cc(-c3ccncc3)c(-c3ccc(O)c(Cl)c3)n2)c1)c1ccc(N2CCOCC2)c(C(F)(F)F)c1`, the growth in [1] was -18% (active); in [2] it was 30.7%; in [3], 37.8%; in assay [4], 69.3%; in assay [5] it was 64.2%; in assay [6] it was 64.8%. Also, the growth in assay [7] was 60.4%; in [8] it was 33.5%; in assay [9], 43.1%; in assay [10], 36.4%.
On to `CC12O[C@H](C[C@@H](O)[C@H]1O)n1c3ccccc3c3c4c(c5c6ccccc6n2c5c31)C(=O)N(CCCN)C4=O`, for which the growth in assay [1] was 40.2%; in assay [2], 33.9%; in [3] it was 97.2%; in [4] it was 61%; in assay [5] it was 41.8%; in assay [6], 17.9%. Further, the growth in [7] is 37.8%; in assay [8], 43.4%; in assay [9], 101%; in [10], 24%.
As for `COc1ccc(/C=C/C(=O)Nc2ccc(-c3nc4ccc(OC)cc4s3)cc2)cc1`, the growth in assay [1] was 96.4%; in assay [2] it was 106%; in assay [3] it was 108%; in assay [4], 128%; in [5] it was 104%; in assay [6] it was 118%. Besides, the growth in assay [7] is 124%; in assay [8] it was 108%; in assay [9], 101%; in [10], 101%.
Regarding `COc1cc(NC(=O)CCSc2nc3ccc(Cl)cc3c(=O)n2Cc2ccccc2)cc(OC)c1OC`, the growth in [1] was 42.5%; in assay [2] it was 73.9%; in assay [3] it was 88.8%; in assay [4], 61.5%; in assay [5], 82%; in [6], 101%. The growth in assay [7] is 93.4%; in assay [8], 40.3%; in assay [9] it was 84.3%; in [10] it was 64.2%.
With `COc1cc(-c2cc(/C=C3\C(=O)Nc4ccc(Cl)cc43)[nH]n2)cc(OC)c1OC`, the growth in assay [1] was -18.3% (active); in [2], 7.57% (active); in assay [3], 68.4%; in assay [4] it was 17%; in assay [5], 82.5%; in assay [6], -10.2% (active). The growth in assay [7] is 34.2%; in assay [8] it was 6.98% (active); in [9] it was 11.4%; in [10], 24.8%.
In the case of `CCCCCCCCCCCCCC[n+]1ccc(C(N)=O)cc1`, the growth in assay [1] was -41.2% (active); in [2] it was 1.18% (active); in assay [3], -4.86% (active); in [4] it was 32.4%; in assay [5], 34.3%; in [6], 110%. For the same compound, the growth in assay [7] is -27.1% (active); in assay [8] it was -14.5% (active); in assay [9], 96.1%; in [10] it was 46.9%.
`Clc1ccc2c(NCCCNc3nccc(Nc4ccc(Br)cc4)n3)ccnc2c1`: the growth in assay [1] was -59.9% (active); in assay [2], -65.2% (active); in assay [3], 15.3%; in assay [4], -9.2% (active); in assay [5] it was -44.1% (active); in [6], 24.2%. Also, the growth in assay [7] was -22.8% (active); in [8], -56% (active); in assay [9], 0.467% (active); in [10], -56.2% (active).
In the case of `CN(C)C=Nc1cc(Cl)ccc1Cl`, the growth in assay [1] is 98.9%; in assay [2], 114%; in assay [3], 104%; in [4] it was 99.9%; in assay [5] it was 110%; in assay [6], 118%. The growth in assay [7] was 113%; in [8], 117%; in assay [9] it was 107%; in [10], 108%.
Take `CCN(CC)CCOc1nc2ccc(OC)cc2c2c1-c1ccc(OC)cc1C2=O`: the growth in [1] is -24.5% (active); in assay [2], -60.1% (active); in [3], 49.3%; in assay [4] it was -6.86% (active); in assay [5], 30.9%; in assay [6], -48.8% (active). Also, the growth in assay [7] is -94.2% (active); in assay [8], 10.3%; in assay [9], 0.706% (active); in assay [10], 68.7%.
For the compound `COc1cc(C(=O)/C=C/c2cc(-c3cc(OC)c(OC)c(OC)c3)n[nH]2)cc(OC)c1OC`, the growth was -46.1% (active) in assay [1]; 8.1% (active) in assay [2]; 44.9% in [3]; 34.2% in assay [4]; 47.3% in [5]; -20% (active) in assay [6]. The growth in [7] was 7.64% (active); in assay [8] it was 62.4%; in assay [9], 34.6%; in assay [10], -26.1% (active).
On to `COc1ccc(/C=C2/CN(C(=O)c3ccccc3F)C/C(=C\c3ccc(OC)cc3)C2=O)cc1`, for which the growth in assay [1] was -19% (active); in assay [2], 19%; in assay [3] it was 106%; in assay [4], 61.3%; in assay [5] it was 76.7%; in [6], 30.6%. Also, the growth in [7] is 26.9%; in assay [8] it was 38.9%; in assay [9], 50.4%; in assay [10] it was 62.7%.
Take `O=C1/C(=C\c2ccccc2)CN(C(=O)c2ccccc2)C/C1=C\c1ccccc1`: the growth in [1] was -27% (active); in [2], 14.3%; in assay [3], 70.5%; in [4], 36.5%; in assay [5], 50.1%; in [6], 26.6%. The growth was -12.2% (active) in assay [7], -14.8% (active) in [8], 21.9% in assay [9] and 48.7% in [10].
For the compound `COc1cc(C)ccc1C(=O)c1ccc(C)cc1OC`, the growth was 21.9% in [1]; 23.9% in [2]; 46.8% in assay [3]; 63.1% in assay [4]; 17.1% in [5]; 37.2% in [6]. The growth is -39.2% (active) in [7], -12.6% (active) in assay [8], -2.71% (active) in assay [9] and 50.6% in assay [10].
